Compounds without any hit were thinned out: in the full panel of roughly 83,000, 20% have a hit.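 Interpretation: 100, growth as untreated; towards 0, rising growth inhibition; 0, no net growth; 0 to -100, cell death. Compounds scoring below 10 were considered active.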 Values without a mark were called inactive. Calls of active or inactive are those of the source.
How the values were obtained:
Assay in all cases: NCI-60 one-dose screen, 48 h (100 = growth as untreated, 0 = no growth, -100 = all killed)
Conditions in all cases: 10 µM unless noted
SK-MEL-2 melanoma = tested on: SK-MEL-2 melanoma
EKVX NSCLC = tested on: EKVX NSCLC
SN12C renal = tested on: SN12C renal
UO-31 renal = tested on: UO-31 renal
TK-10 renal = tested on: TK-10 renal
ACHN renal = tested on: ACHN renal
CAKI-1 renal = tested on: CAKI-1 renal
A498 renal = tested on: A498 renal
CCRF-CEM leukemia = tested on: CCRF-CEM leukemia
MOLT-4 leukemia = tested on: MOLT-4 leukemia
RPMI-8226 leukemia = tested on: RPMI-8226 leukemia
OVCAR-8 ovarian = tested on: OVCAR-8 ovarian
OVCAR-4 ovarian = tested on: OVCAR-4 ovarian
SK-OV-3 ovarian = tested on: SK-OV-3 ovarian
IGROV1 ovarian = tested on: IGROV1 ovarian
OVCAR-3 ovarian = tested on: OVCAR-3 ovarian
HS 578T breast = tested on: HS 578T breast
NCI/ADR-RES ovarian = tested on: NCI/ADR-RES ovarian
OVCAR-5 ovarian = tested on: OVCAR-5 ovarian

| SMILES | growth (SK-MEL-2 melanoma) | growth (EKVX NSCLC) [%] | growth (SN12C renal) | growth (UO-31 renal) | growth (TK-10 renal) | growth (ACHN renal) | growth (CAKI-1 renal) | growth (A498 renal) | growth (CCRF-CEM leukemia) | growth (MOLT-4 leukemia) | growth (RPMI-8226 leukemia) | growth (OVCAR-8 ovarian) | growth (OVCAR-4 ovarian) [%] | growth (SK-OV-3 ovarian) [%] | growth (IGROV1 ovarian) | growth (OVCAR-3 ovarian) | growth (HS 578T breast) | growth (NCI/ADR-RES ovarian) | growth (OVCAR-5 ovarian) |
| --- | --- | --- | --- | --- | --- | --- | --- | --- | --- | --- | --- | --- | --- | --- | --- | --- | --- | --- | --- |
| Cc1nc2ccccc2c(/C=C/c2ccc(Cl)cc2)c1C(=O)/C=C/c1cccs1 | 90.9% | 80.9 | 72% | 54.3% | 125% | 78.3% | 46.2% | 40.9% | 59.6% | 54.7% | 53.4% | 74.9% | 60.7 | 78.5 | 46.6% | 82.2% | 86.7% | 80.7% |  |
| CC(=O)c1ccc(Nc2nc(C(C)=O)c(C)s2)cc1 | 105% | 93.2 | 103% | 92.1% | 112% | 100% | 88.2% | -17.9% (active) | 90.9% | 100% | 95.1% | 102% | 94.4 | 101 | 98.2% | 99.9% | 99.5% | 105% |  |
| C[C@H](C(=O)Nc1ccc(S(N)(=O)=O)cc1)S(=O)(=O)c1ccccc1 | 102% | 98.3 | 101% | 85.8% | 95.4% | 98.9% | 95.2% | 106% | 105% | 105% | 110% | 99.1% | 105 | 106 | 98.9% | 117% | 101% | 99.3% |  |
| CCOc1ccc2nc(SCc3nc4n(n3)S(=O)(=O)c3ccccc3N4C)sc2c1 | 17.9% | 14 | 22.2% | -46.3% (active) | -8.01% (active) | 4.84% (active) | -39.5% (active) | -25.8% (active) | 3.93% (active) | 4.81% (active) | 30.7% |  | 31.2 | 35.3 | -30.9% (active) | 37.5% | -59.3% (active) | 6.82% (active) | -9.82% (active) |
| COc1ccc(-c2[nH]ncc2-c2cc3c(c(OC)c2)OCC(=O)N3)cc1 | 9.07% (active) | 38.7 | 35.8% | 36.4% | 1.85% (active) | 36.7% | 26% | -21% (active) | 23.2% | 31.9% | 29.3% | 23.5% | 54.4 | 19.8 | 38.2% |  | -2.19% (active) | 29.7% | 36.7% |
| O=C(/C=C/c1sc(Cl)nc1Cl)c1ccc(F)cc1 | 95.5% | 88.8 | 45.1% | 85.4% | 103% | 22.4% | 88.2% | 91.9% | 37.5% | 48.5% | 0.843% (active) |  | 102 | 99.4 | 94.8% | 9.39% (active) | 86.8% |  | 104% |
| CCN1C(=O)N(CC)C2Nn3c(s/c(=C4\C(=O)Nc5ccccc54)c3=O)=NC21 (stereo unspecified) | 61.2% | 83.2 | 49.8% | 54.8% | 13.7% | 53.7% | 37.9% | -2.29% (active) | 35.9% | 59% | 53.2% |  | 54.9 | 75.8 | 52.3% | 10.5% | 34.7% | 73% | 66.4% |
| COC(=O)/C=C1\S/C(=N\Nc2ccc([N+](=O)[O-])cc2[N+](=O)[O-])N(C2CCCCC2)C1=O | 90.5% | 78.5 | 21.6% | 19.2% | 60.2% | 42.3% | 57.1% | 63.1% | 17.9% | 42.7% | -21.8% (active) | 35.4% | 47.1 | 96.8 | 58.4% |  | 65.2% | 29.7% | 84.3% |
| CN1CCN(c2ccc(-c3cnc4c(-c5csc6ccccc56)cnn4c3)cc2)CC1 | -32.8% (active) | 22 | 0.637% (active) | -89.4% (active) | -18.7% (active) | -82.4% (active) | -13.9% (active) | -55.5% (active) | 16.8% | 16.2% | -16.7% (active) | -29% (active) | 11.9 | 81.1 | 5.7% (active) | -68.6% (active) | -28.4% (active) | -20.8% (active) |  |
